Screen size: about 190,000 compounds; about 570 (0.3%) were called active. The sample holds actives, similar compounds and a random draw of the others, so the mix is not that of the screen.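 Rule for the calls: active = z-score above 3 at 5 µM with at least 500 cells counted in the well; inconclusive = wells under 500 cells, flagged as cytotoxic or low count; inactive = the rest.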

The nature of this assay: insulin promoter activators in MIN6 cells, imaging, high-content screening, mouse beta cells (AID 1625).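 For cell count: total cells summed across four imaged fields per well.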 Conditions: MIN6 insulin promoter-GFP reporter, at 5 µM; cell count: measured here: cytotoxicity, nuclei count; z-score: stronger effect = higher value.
In the case of `CCOc1c2ccc(C(=O)NCc3ccc(OC(F)(F)F)cc3)cc2nn1C`, the cell count was determined as 1370 cells and the z-score is 2.39 (inactive).
Taken in the same sequence, the figures for `O=S(=O)(NCCc1csc(-c2ccccc2)n1)c1cccnc1` were 1020 cells and 0.1 (inactive).
In the case of `CC(C)NC(=O)/C(C#N)=C\c1ccc(N(C)C)c(Br)c1`, the cell count stood at 1460 cells and the z-score is 0.33 (inactive).
`O=C(CSc1nnc(-c2ccc(NS(=O)(=O)c3ccccc3)cc2)o1)NCC1CCCO1` (stereo not drawn): the cell count turned out to be 1210 cells and the z-score was 0.05 (inactive).
For `CN(CCCNC(=O)CN1C(=O)CC(C)(C)S(=O)(=O)c2ccccc21)C1CCCCC1`, in that order: 1010 cells and 3.03 (active).
For `COc1cc(/C=N/Nc2nc3ccccc3s2)ccc1O`, in that order: 924 cells and -0.19 (inactive).
For `COc1ccc(-n2c(SCC(=O)OC(C)C)nnc2-c2ccccn2)cc1`, in that order: 1260 cells and 0.29 (inactive).
As to `NS(=O)(=O)c1ccc(NC(=O)COC(=O)c2cc3ccccc3oc2=O)cc1`, the cell count amounted to 1430 cells and the z-score was 0.45 (inactive).
With `O=C1CCCC(O)=C1C=NCCc1ccccc1`, the cell count worked out at 1000 cells and the z-score is 3.02 (active).
For `CCc1ccc(NC(=O)N[C@H](C(=O)O)C(C)CC)cc1` (stereo partly drawn), in that order: 978 cells and 0.03 (inactive).
For `O=C(Cc1nn[nH]n1)NCCC1=CCCCC1`, in that order: 1260 cells and -0.63 (inactive).
Consider `COC(=O)c1sccc1NC(=O)COc1ccc(Cl)cc1`, for which the cell count was 2220 cells and the z-score was -0.38 (inactive).
For `O=C(Nc1ccc(Cl)cc1)/C(=C1\CCCN1)[N+](=O)[O-]`, in that order: 1400 cells and 0.56 (inactive).
For `O=C1CCCCC(=O)c2ccccc2N1`, in that order: 1400 cells and 0.07 (inactive).
Regarding `COc1cccc(NCCC(=O)c2cccc([N+](=O)[O-])c2)c1`, the cell count stood at 1430 cells and the z-score was -0.59 (inactive).
For `O=C(O)C#Cc1cccc2ccccc12`, in that order: 952 cells and -0.45 (inactive).
Taken in the same sequence, the figures for `O=C(Cc1cccc2ccccc12)NCCC1=CCCCC1` were 1280 cells and -0.27 (inactive).
For `CCc1nnc(NC(=O)Cc2cccs2)s1`, in that order: 1560 cells and 0.7 (inactive).
As for `CN(C)/C=C1/Nc2ccccc2C1=O`, the cell count is 636 cells and the z-score is 4.71 (active).
Taken in the same sequence, the figures for `CCCN(CCC)CC(O)COc1ccccc1C(=O)Nc1ccccc1` (stereo not drawn) were 1020 cells and -0.54 (inactive).
For `Cc1ccc(Oc2nc(-c3ccccn3)nc3ccccc23)cc1`, in that order: 1010 cells and -0.89 (inactive).
Taken in the same sequence, the figures for `COc1ccccc1Nc1nc(N)nc(CSC(=S)N2CCOCC2)n1` were 1080 cells and -0.34 (inactive).
`Cc1nn(CC2CC2)c(=O)n1N(C)c1ncc(C(F)(F)F)cc1Cl`: the cell count was 1660 cells and the z-score is -0.16 (inactive).
Taken in the same sequence, the figures for `CCCN(c1ccc(C)cc1)c1nc(=O)c2cccnc2s1` were 1150 cells and 0.79 (inactive).
For `O=C(NCc1ccc(F)cc1)C1CCC(CNc2c(N3CCOCC3)c(=O)c2=O)CC1` (stereo not drawn), in that order: 1000 cells and -0.88 (inactive).
For `Cc1cc(C)cc(NC(=O)C2CCN(c3nc(C)cc(C)n3)CC2)c1`, in that order: 1460 cells and -0.69 (inactive).
Turning to `Nc1nc(O)c(CC(=O)O)s1`, the cell count stood at 1490 cells and the z-score was -0.64 (inactive).
For `CCOC(=O)C1CCN(C(=O)Nc2ccc(C)c(Cl)c2)CC1`, in that order: 1020 cells and -0.22 (inactive).
For `CN1CCN(C(=O)/C(=C\c2cccs2)NC(=O)c2cccs2)CC1`, in that order: 1240 cells and 6.06 (active).
Taken in the same sequence, the figures for `Cc1ccc(SC(C)C(=O)NCc2ccc(F)cc2)cc1` (stereo not drawn) were 1600 cells and 0.03 (inactive).
Turning to `O=C(CCN1C(=O)/C(=C/c2cccs2)SC1=S)NNC(=O)c1cccc(O)c1`, the cell count was 1100 cells and the z-score was 3.43 (active).
Regarding `CC1(C)CC(=O)C(C=NCCC2=CCCCC2)=C(O)C1`, the cell count was determined as 1030 cells and the z-score is 0.42 (inactive).
Taken in the same sequence, the figures for `COc1ccc(Nc2cc(=O)n(-c3ccccc3)c3c2c(=O)n(C)c(=O)n3C)cc1` were 991 cells and 0.04 (inactive).
For `Cc1nn(-c2ccccc2)c(Cl)c1C(=O)Nc1ccccc1`, in that order: 1480 cells and -0.05 (inactive).
Taken in the same sequence, the figures for `CCOc1ccc(C2C(C(=O)O)c3ccccc3C(=O)N2CCN2CCOCC2)cc1` (stereo not drawn) were 1350 cells and 4.94 (active).
With `CN1CCN(c2ccc(S(=O)(=O)N3CCOCC3)cc2NC(=O)CCc2ccccc2)CC1`, the cell count is 1040 cells and the z-score is 0.32 (inactive).
For `CC1=C(C(N)=O)C(c2sccc2C)n2nnnc2N1` (stereo not drawn), in that order: 787 cells and 1.11 (inactive).
For `Cn1c(SCC(=O)c2ccc(F)cc2)nnc1-c1ccccn1`, in that order: 1430 cells and -0.19 (inactive).
As for `O=C(Nc1nnc(SCc2c(Cl)cccc2Cl)s1)c1cccc([N+](=O)[O-])c1`, the cell count came out at 1070 cells and the z-score is 0.41 (inactive).

For the origin of these results see PubChem BioAssay AID1625 (Sanford-Burnham Center for Chemical Genomics, 2009).
